Results published in the supplement of paper PMC8371130.
Counter-ions that a name gives are not always drawn.

System: HL-1
Test: relative cell viability (CellTiter-Glo) vs DMSO control (% of DMSO control); higher = more viable cells
Procedure, shortened: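 HL-1 mouse atrial cardiomyocytes were plated in 384-well plates at 1000 cells per well together with compounds at 40, 200, 1000 or 5000 nM in 0.01% DMSO. One day later, cells went to a hypoxic workstation (1% O2) for 48 h, then were reoxygenated for 24 h in a normal incubator, or stayed in normoxia for the same time. Cell viability was read by CellTiter-Glo luminescence and normalised to vehicle-treated control cells.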

[1] = oxygen condition: hypoxia 48 h (1% O2) + reoxygenation 24 h, 40 nM
[2] = oxygen condition: hypoxia 48 h (1% O2) + reoxygenation 24 h, 200 nM
[3] = oxygen condition: hypoxia 48 h (1% O2) + reoxygenation 24 h, 1000 nM
[4] = oxygen condition: hypoxia 48 h (1% O2) + reoxygenation 24 h, 5000 nM
[5] = oxygen condition: normoxia 72 h, 40 nM
[6] = oxygen condition: normoxia 72 h, 200 nM
[7] = oxygen condition: normoxia 72 h, 1000 nM
[8] = oxygen condition: normoxia 72 h, 5000 nM

Row | Structure (SMILES) | relative cell viability [1] | relative cell viability [2] | relative cell viability [3] | relative cell viability [4] | relative cell viability [5] | relative cell viability [6] | relative cell viability [7] | relative cell viability [8]
1 | CCCCC1C(=O)N(c2ccccc2)N(c2ccccc2)C1=O [Phenylbutazone] | 100 | 104 | 93.3 | 110 | 102 | 112 | 43.1 | 112
2 | Cc1cccc(Nc2ccncc2S(=O)(=O)NC(=O)NC(C)C)c1 [Torsemide] | 103 | 102 | 107 | 106 | 106 | 112 | 112 | 105
3 | CN(c1nccc(=O)[nH]1)C1CCN(c2nc3ccccc3n2Cc2ccc(F)cc2)CC1 [Mizolastine] | 97.1 | 98.1 | 101 | 108 | 97.3 | 94.6 | 101 | 107
4 | CNC(=O)c1cc(Oc2ccc(NC(=O)Nc3ccc(Cl)c(C(F)(F)F)c3)cc2)ccn1 [Sorafenib] | 104 | 105 | 116 | 114 | 109 | 101 | 118 | 114
5 | Cc1ccc(S(=O)(=O)NC(=O)NN2CCCCCC2)cc1 [Tolazamide] | 101 | 103 | 98.3 | 110 | 102 | 99.1 | 106 | 117
6 | O=C1[C@H](CC[C@H](O)c2ccc(F)cc2)[C@@H](c2ccc(O)cc2)N1c1ccc(F)cc1 [Ezetimibe] | 111 | 104 | 108 | 115 | 111 | 112 | 116 | 112
7 | CCN(CC)CCOC(=O)C1(C2CCCCC2)CCCCC1 [Dicyclomine HCl] | 94.1 | 95.7 | 97.1 | 100 | 92.4 | 101 | 97.2 | 105
8 | CCC1(c2ccccc2)C(=O)NCNC1=O [Primidone] | 101 | 105 | 110 | 95.7 | 104 | 103 | 98.6 | 106
9 | CS(=O)(=O)CCNCc1ccc(-c2ccc3ncnc(Nc4ccc(OCc5cccc(F)c5)c(Cl)c4)c3c2)o1 [Lapatinib] | 101 | 97.4 | 99.7 | 104 | 93.2 | 96.8 | 94 | 102
10 | CN(CCOc1ccc(CC2SC(=O)NC2=O)cc1)c1ccccn1 (stereo unspecified) [Rosiglitazone HCl] | 107 | 93.8 | 101 | 109 | 100 | 93.8 | 104 | 107
11 | CC(=O)[C@H]1CC[C@H]2[C@@H]3CC=C4C[C@@H](O)CC[C@]4(C)[C@H]3CC[C@]12C [Pregnenolone] | 100 | 103 | 106 | 117 | 101 | 101 | 105 | 107
12 | NS(=O)(=O)c1cc(C(=O)O)c(NCc2ccco2)cc1Cl [Furosemide] | 116 | 105 | 108 | 112 | 106 | 101 | 111 | 106
13 | CN1CC2c3ccccc3Oc3ccc(Cl)cc3C2C1 (stereo unspecified) [Asenapine] | 105 | 104 | 108 | 106 | 111 | 101 | 103 | 111
14 | CNS(=O)(=O)CCc1ccc2[nH]cc(C3CCN(C)CC3)c2c1 [Naratriptan HCl] | 97.1 | 103 | 105 | 108 | 103 | 103 | 97.6 | 111
15 | N=C(N)NC(=O)c1nc(Cl)c(N)nc1N [Amiloride hydrochloride] | 103 | 105 | 100 | 110 | 106 | 105 | 96.6 | 109
16 | CC(C)(Sc1cc(C(C)(C)C)c(O)c(C(C)(C)C)c1)Sc1cc(C(C)(C)C)c(O)c(C(C)(C)C)c1 [Probucol] | 108 | 105 | 104 | 110 | 106 | 103 | 105 | 112
17 | [I-].[K+] [Potassium iodide] | 103 | 104 | 102 | 108 | 106 | 104 | 106 | 109
18 | CC/C(=C(/CC)c1ccc(O)cc1)c1ccc(O)cc1 [Diethylstilbestrol] | 105 | 106 | 107 | 109 | 108 | 96.7 | 108 | 112
19 | N=C(N)NC(=O)c1nc(Cl)c(N)nc1N [Amiloride hydrochloride dihydrate] | 101 | 106 | 107 | 118 | 101 | 102 | 106 | 111
20 | COC(=O)C1=C(C)NC(C)=C(C(=O)OC(C)C)C1c1cccc2nonc12 (stereo unspecified) [Isradipine] | 106 | 111 | 106 | 104 | 108 | 97.7 | 102 | 110
21 | NC(=O)c1ncn([C@@H]2O[C@H](CO)[C@@H](O)[C@H]2O)c1O [Mizoribine] | 103 | 109 | 115 | 108 | 111 | 104 | 103 | 110
22 | CN(C)CCN(Cc1cccs1)c1ccccn1 [Methapyrilene HCl] | 104 | 104 | 104 | 84.1 | 109 | 107 | 111 | 111
